Sampled rows, rich in hits. Any-hit rate of the full collection: about 6.1%.
D1 ag: Allosteric Agonists of the Human D1 Dopamine Receptor: qHTS; D(1A) dopamine receptor (Homo sapiens), P21728; HEK293 T-REx D1 cells, calcium flux, agonist mode; activation, % at 2 µM; 360,000 compounds, 1% hits; AID 504660, 2011; in the data active means activation above about 30%; further: 0% is about no effect
Target sequence (P21728 whole entry, looked up): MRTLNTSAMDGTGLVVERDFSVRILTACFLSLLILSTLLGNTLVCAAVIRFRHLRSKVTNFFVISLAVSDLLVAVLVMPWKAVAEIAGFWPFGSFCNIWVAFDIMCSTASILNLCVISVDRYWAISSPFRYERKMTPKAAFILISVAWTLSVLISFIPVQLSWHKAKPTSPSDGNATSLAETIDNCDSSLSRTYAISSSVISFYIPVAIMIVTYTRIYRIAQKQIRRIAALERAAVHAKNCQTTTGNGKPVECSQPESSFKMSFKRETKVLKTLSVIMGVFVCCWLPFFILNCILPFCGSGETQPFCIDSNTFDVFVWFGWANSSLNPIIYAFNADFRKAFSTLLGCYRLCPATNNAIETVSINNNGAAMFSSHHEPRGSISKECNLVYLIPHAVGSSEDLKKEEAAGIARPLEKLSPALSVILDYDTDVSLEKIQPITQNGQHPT
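Inducible HEK293 T-REx D1 cells, force-coupled to calcium signalling, were plated at 4000 cells/well with tetracycline and held overnight at 30 C. After no-wash calcium dye loading, compound-evoked calcium rise over 180 s flagged agonists.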
D1 PAM: Potentiators of Human D1 Dopamine Receptor: qHTS. HEK293 TREx D1 cells, calcium flux, dopamine EC20 potentiation. potentiation, % at 10 µM. 360,000 compounds, 0.036% hits. AID 504651, 2011; in the data active means potentiation above about 30%; further: 0% is about no effect
DRD3 antagonist: qHTS of D3 Dopamine Receptor Antagonist: qHTS | D3R cells, DiscoveRx beta-arrestin luminescence, antagonist mode; hits give low values | D(3) dopamine receptor (Homo sapiens), P35462 | max response, negative = inhibition, % | AID 652054, 2013 | 360,000 compounds, 2.5% hits; in the data active means max response below about -50%; inconclusive means no clear call, values can overlap the other calls; further: on the % scale 0 is the no-effect control and ±100 the full control effect
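Cells expressing the human receptor were seeded at 1500 cells/well, incubated overnight at 37 degrees C in 5% CO2, then exposed to library compounds with dopamine controls for 90 minutes at 37 degrees C before luminescent detection.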
DRD3 agonist: qHTS of D3 Dopamine Receptor Agonist: qHTS. D(3) dopamine receptor (Homo sapiens), P35462. 410,000 compounds, 0.58% hits. D3R DiscoveRx beta-arrestin cells, luminescence, 90 min. max activation, %; in the data active means max activation above about 30%; further: 0% is about no effect
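Agonist mode: compounds and dopamine controls were applied to plated cells for 90 min at 37 degrees C after an overnight attachment at 1500 cells/well. Luminescent read-out followed 30 - 60 minutes at room temperature with DiscoveRx detection reagent.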
D1 antagonist: Antagonist of Human D 1 Dopamine Receptor: qHTS | activity change, negative = inhibition, % at 10 µM | HEK293 TREx D1 cells, calcium flux, dopamine EC80; hits give low values | D(1A) dopamine receptor (Homo sapiens), P21728 | 360,000 compounds, 3.2% hits; in the data active means activity change below about -30%; further: on the % scale 0 is the no-effect control and ±100 the full control effect
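Tetracycline-induced HEK293 T-REx cells with force-coupled D1 receptor were loaded with a no-wash calcium dye. Compound was added after a 10 s baseline and read kinetically for 180 s; EC80 dopamine was then added and calcium flux followed another 180 s.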
Active calls of the source: *; ? = inconclusive; / = no result given.

SMILES	D1 ag	D1 PAM	DRD3 antagonist	DRD3 agonist	D1 antagonist
COc1cccc(NC(=O)NC(=O)c2c(C)cc(Cl)nc2Cl)c1	2	-4	-7	-9	-41*
CCOc1ccccc1NC(=O)N1c2ccccc2Sc2ccccc21	2	3	/	7	5
CCCSc1nn2c(=O)c3ccccc3nc2s1	0	-2	-51*	-3	2
CCCOc1ccc(CNC(=O)C(NS(=O)(=O)c2cccs2)C(C)C)cc1 (configuration not stated)	0	0	/	4	11
CC(C)Cn1c(N)c(C(=O)CSc2nc3ccccc3n2C)c(=O)n(C)c1=O	5	2	-54*	11	-26
O=C(Nc1ccc(S(=O)(=O)N2CCOCC2)cc1)C1CCCCC1	6	43*	?	-10	-2
Cc1ccc(OCC(=O)Nc2ccc3nc(SCC(=O)N(C)c4ccccc4)sc3c2)cc1	2	-2	/	4	0
CC(=O)c1cc2c(cc1N/C(=N/S(=O)(=O)c1ccc(F)cc1)c1ccccc1)OCO2	0	0	/	-7	3
Cc1ccc(CNC(=O)CN2C(=O)CSc3ccc(S(=O)(=O)N(C)C)cc32)cc1	3	0	/	-12	1
Cc1ccc2c(=O)cc(C(=O)Nc3c(C(=O)c4ccc(F)cc4)oc4ccccc34)oc2c1C	0	4	/	-12	7
COc1cc(OC)c(CN2CCN(c3ccc(F)cc3)CC2)cc1Br	0	-11	-74*	-12	-31*
Cc1csc2nc(COC(=O)c3ccc(F)cc3)cc(=O)n12	6	-6	/	-8	-38*
Cc1cccc(S(=O)(=O)C(C#N)c2nc3ccccc3nc2N2CCCC2)c1 (configuration not stated)	34*	-9	0	0	-8
Cc1ccc(S(=O)(=O)n2nc(C)c(S(=O)(=O)N3CCC(C)CC3)c2C)cc1	-1	-3	/	-8	-4
O=C(c1ccc(F)cc1)N1CCCCC(Sc2nnnn2-c2ccccc2)C1=O (configuration not stated)	5	-5	-19	-5	-15
Cc1cccc(-n2c(C)cc(/C=C3\NC(=O)NC3=O)c2C)c1	0	-8	3	-3	-40*
Cc1ccc2nc(N(CCCN(C)C)C(=O)CN3C(=O)c4ccccc4C3=O)sc2c1	44*	-15	?	-20	-20
COc1cc(C(C)=O)ccc1OCc1cn(CC(=O)c2ccc(O)cc2)nn1	/	/	-72*	3	/
COC(=O)Cc1ccc(NC(=S)N2CCN(C)CC2)cc1	2	0	-13	-5	1
CCOC(=O)c1ccc(CN(Cc2ccc(C)cc2)S(=O)(=O)c2ccc(F)c(C(=O)Nc3ccc(C)c(F)c3)c2)cc1	8	-2	/	5	-46*
Cc1ccc(CN2CCC(CO)(CC3CCCCO3)CC2)o1 (configuration not stated)	0	5	-63*	-13	7
COC[C@H](c1ccc(C(F)(F)F)cc1)N1CCN(C2(C)CCN(C(=O)c3c(C)ncnc3C)CC2)C[C@H]1C	/	/	/	13	/
CCOC(=O)C1=CN(Cc2cccc(F)c2)S(=O)(=O)N(CC)C1c1ccccc1 (configuration not stated)	/	/	-25	0	/
COc1ccc(NC(=O)C2CCC(C)(C(=O)O)C2(C)C)cc1 (configuration not stated)	0	-3	-55*	5	7
COc1ccc(CC(=O)N(Cc2nc(-c3ccc(C)cc3)no2)C(C)C)cc1	6	-5	/	8	-23
SMILES	D1 ag	D1 PAM	DRD3 antagonist	DRD3 agonist	D1 antagonist
CCOC(=O)c1cnc2c(Cl)cc(Cl)cc2c1Nc1ccccc1OC	0	2	/	-4	12
O=C(NCCCN1CCC(Cc2ccccc2)CC1)C1CCC(=O)N1C1CCCC1 (configuration not stated)	4	-3	-118*	-10	-7
CCN1CCCC1CNCC(=O)Nc1ccc(OC(F)(F)F)cc1 (configuration not stated)	7	-7	-22	-2	1
CCOc1ccc(S(=O)(=O)Nc2cccc(C(=O)N3CC(C)OC(C)C3)c2)cc1 (configuration not stated)	13	-1	5	4	1
Cc1ccc(CNC(=O)CCCc2nnc3n(C)c(=O)c4sccc4n23)cc1	0	0	/	0	-3
O=C1C2CCCCN2C(=O)N1CCCCN1CCN(c2ccccc2Oc2ccccc2)CC1 (configuration not stated)	6	-8	-104*	-22	0
CC1CCCN(CCOc2ccc(Br)cc2)C1 (configuration not stated)	6	-5	-99*	-33	-14
Cc1cncn1CCc1nc2c3ccccc3nc(SCC(=O)Nc3ccccc3F)n2n1	-2	-1	/	4	-1
CC1CN(CCOc2cccc(Oc3ccccc3)c2)CC(C)O1 (configuration not stated)	3	-4	-23	-23	-26
CCc1ccc(NS(=O)(=O)c2ccc(OC)c3ncccc23)cc1	12	0	6	5	-31*
COc1ccccc1CCC(=O)Nc1ccc2c(c1)CN(CCCn1cccn1)CC2	0	-6	-6	-12	2
Cc1ccc(NC(=O)COC(=O)C2CCC2)cc1S(=O)(=O)N1CCCCC1	4	-8	13	6	-32*
CN(CCOc1ccc(Cl)cc1)C(=O)c1ccc(S(=O)(=O)N2CCOCC2)cc1	22	-1	15	5	-39*
CC1CN(CCCCOc2ccc3ccccc3c2)CC(C)O1 (configuration not stated)	15	-1	?	-21	2
COc1ccc(-c2csc3ncnc(Nc4ccc(OC)c(OC)c4)c23)cc1	4	2	/	5	7
CCNC(=O)C1(C)CCN(C(=O)c2ccc3c(c2)CCO3)C1 (configuration not stated)	/	/	-51*	1	/
Cc1cc(C)cc(NC(=O)CN2CCc3ccccc3C2)c1	2	-2	-67*	0	28
CC1=C(C(=O)Nc2ccccc2)C(c2ccccn2)n2nc(SCc3ccccc3Cl)nc2N1 (configuration not stated)	-2	0	/	-13	13
